Screen size: about 360,000 compounds; about 3,600 (1%) were called active.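 The calls were made as follows: active = compounds whose plate-normalised and pattern-corrected inhibition of the luciferase reporter signal at the single screening dose is 50% or more; inactive = the rest.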 Many of the other results were omitted from the sample, so actives are more common in it than they were.
test: TROY pathway blockers in reporter cells – Q293 LMP1-TROYcd cells, NF-kB luciferase, uHTS, primary screen (AID 1347056); conditions: 4 h, at 10 µM, stronger effect = higher value

Question: With `O=C(Nc1cccnc1)c1ccc(Cl)cc1[N+](=O)[O-]` as the molecule, how does the inhibition read?
Answer: The inhibition was -20.1% (inactive).

Question: For `CC(C)(C)C(=O)Nc1ccc(C(=O)N/N=C/c2ccccc2OC(=O)c2ccc(Cl)cc2Cl)cc1`, which inhibition is on record?
Answer: The inhibition was -17% (inactive).

Question: With `O=C1/C(=C\Nc2ccccc2)CCN1c1ncccn1` as the molecule, how does the inhibition read?
Answer: Its inhibition is -49.4% (inactive).

Question: For `CCOC(=O)c1cnc(SCc2nc(N)nc(Nc3ccc(OC)cc3)n2)nc1N`, which inhibition is on record?
Answer: Its inhibition is -4.61% (inactive).

Question: Which inhibition does the source give for `CCOC(=O)c1cc(C)sc1NC(=O)C1CCC1` here?
Answer: The inhibition was 12.2% (inactive).

Question: With `COc1ccc(CN(C)C(=S)Nc2ccc(Cl)cc2Cl)cc1` as the molecule, how does the inhibition read?
Answer: The inhibition was -7.98% (inactive).

Question: With `O=C(/C=C/NCc1ccc(F)cc1)c1ccccc1` as the molecule, how does the inhibition read?
Answer: The inhibition was -45.6% (inactive).

Question: With `CC(=O)Nc1cccc(-c2cc(NC=O)c3ncc(-c4ccc(F)c(Cl)c4)n3c2)c1` as the molecule, how does the inhibition read?
Answer: The inhibition was 83.1% (active).

Question: Which inhibition does the source give for `C=CCN(CC=C)S(=O)(=O)c1ccc(C(=O)Nc2nc3c(s2)CCc2ccccc2-3)cc1` here?
Answer: Its inhibition is 4.01% (inactive).

Question: Which inhibition does the source give for `COc1ccc(N2CC(C)Cn3c2nc2c3c(=O)n(Cc3ccccc3F)c(=O)n2C)c(OC)c1` (centres undefined) here?
Answer: Its inhibition is 24.4% (inactive).

Question: Which inhibition does the source give for `CCOc1ccc(NC(=O)C2CC(=O)N=C(N)S2)cc1` (centres undefined) here?
Answer: Its inhibition is 15.3% (inactive).

Question: Which inhibition does the source give for `N#CCSc1nc2c(c(=O)n1Cc1ccccc1)C1(CCCC1)Cc1ccccc1-2` here?
Answer: Its inhibition is 3.7% (inactive).

Question: For `CC(Oc1ccc2c(-c3ccccc3)cc(=O)oc2c1)C(=O)NC(Cc1c[nH]c2ccccc12)C(=O)O` (centres undefined), which inhibition is on record?
Answer: Its inhibition is -3.69% (inactive).

Question: With `Cc1ccc(OCCCC(=O)Nc2ccc(N3CCOCC3)cc2)cc1` as the molecule, how does the inhibition read?
Answer: The inhibition was 6.99% (inactive).

Question: Which inhibition does the source give for `Cn1c(=O)c2cc(S(=O)(=O)NCCC(=O)Nc3ccc(F)cc3F)ccc2n(C)c1=O` here?
Answer: Its inhibition is -2.05% (inactive).

Question: Which inhibition does the source give for `Cc1ncc(CO)c(/C=N/NC(=O)c2cccc(S(=O)(=O)N3CCCC3)c2)c1O` here?
Answer: The inhibition was 32.4% (inactive).

Question: For `Cc1cccc(OC(C)C(=O)N2CCc3ccccc3C2)c1` (centres undefined), which inhibition is on record?
Answer: Its inhibition is -6.07% (inactive).

Question: For `CC(C)(C)c1ccc(S(=O)(=O)N2CCN(C(=O)c3ccc4c(c3)C(=O)N(Cc3ccncc3)C4=O)CC2)cc1`, which inhibition is on record?
Answer: Its inhibition is 1.2% (inactive).

Question: With `O=c1oc2ccccc2c(=O)c2ccccc12` as the molecule, how does the inhibition read?
Answer: The inhibition was 4.31% (inactive).

Question: Which inhibition does the source give for `COc1cc(SC)ccc1C(=O)Nc1nc(C)cs1` here?
Answer: Its inhibition is 85.8% (active).

Question: With `Cn1c(=O)c2c(nc(Br)n2CCSc2nc3ccccc3o2)n(C)c1=O` as the molecule, how does the inhibition read?
Answer: The inhibition was -10.2% (inactive).

Question: With `N#CC1=C(N)Oc2cc(N)ccc2C1c1ccccc1` (centres undefined) as the molecule, how does the inhibition read?
Answer: The inhibition was 13.9% (inactive).

Question: With `COc1ccc(S(=O)(=O)N2C[C@H]3CON(C)[C@H]3C[C@H]2c2cccc(Br)c2)cc1` as the molecule, how does the inhibition read?
Answer: Its inhibition is 0.2% (inactive).

Question: With `CN(CCc1ccccn1)C(=O)c1ccc(OC2CCN(Cc3ccccn3)CC2)cc1` as the molecule, how does the inhibition read?
Answer: The inhibition was 50.2% (active).

Question: For `CCN(CC)C(=O)c1sc2nc(-c3ccccc3)ccc2c1N`, which inhibition is on record?
Answer: The inhibition was 69.8% (active).

Question: For `COc1cc2c(cc1OC)C(C)N(S(=O)(=O)c1cnc(Cl)c(Cl)c1)CC2` (centres undefined), which inhibition is on record?
Answer: The inhibition was 62.8% (active).

Question: For `Cc1ccc(-n2c(SCC(=O)N3CCC(C(=O)O)CC3)nc3ccccc3c2=O)cc1C`, which inhibition is on record?
Answer: Its inhibition is 28.8% (inactive).

Question: With `O=C(c1ccc2c(c1)N(Cc1ccc(F)cc1)C(=O)c1ccccc1S2(=O)=O)N1CCN(c2ccccn2)CC1` as the molecule, how does the inhibition read?
Answer: The inhibition was 11.9% (inactive).

Question: With `N#Cc1c(NC(=O)CCCl)sc2c1CCCCC2` as the molecule, how does the inhibition read?
Answer: Its inhibition is -37% (inactive).

Question: For `Oc1c(Cl)cc(Cl)c(Cl)c1Cc1c(O)c(Cl)cc(Cl)c1Cl`, which inhibition is on record?
Answer: The inhibition was 80.3% (active).

Question: With `Cc1ccsc1C(=O)OCC(=O)NCCc1ccccc1` as the molecule, how does the inhibition read?
Answer: The inhibition was -56.3% (inactive).

Question: Which inhibition does the source give for `COc1ccc(N2CCN(CCCNC(=O)C3CCN(S(=O)(=O)N4CCOCC4)CC3)CC2)cc1` here?
Answer: Its inhibition is 91.5% (active).

Question: With `COc1ccc(CCC(=O)OCC(=O)Nc2ccc(C)c(S(=O)(=O)N(C)C)c2)cc1` as the molecule, how does the inhibition read?
Answer: The inhibition was 12.9% (inactive).

Question: Which inhibition does the source give for `COc1ccc(CNC(=O)CN(c2ccc(OC)c(Cl)c2)S(=O)(=O)c2ccc(C)cc2)cc1` here?
Answer: Its inhibition is -0.8% (inactive).

Question: For `CC1=C(C)CC(C(=O)NNC(=O)c2csc3c2CCC(C(C)(C)C)C3)C(C(=O)O)C1` (centres undefined), which inhibition is on record?
Answer: The inhibition was -0.5% (inactive).

Question: For `C=CCn1c(C)cc(C2=NNC(=NCC)SC2)c1C`, which inhibition is on record?
Answer: The inhibition was 88% (active).

Question: Which inhibition does the source give for `CCS(=O)(=O)N1Cc2ccccc2CC1C(=O)Nc1nc2ccc(F)cc2s1` (centres undefined) here?
Answer: Its inhibition is 42.9% (inactive).

Question: With `COc1ccc(S(=O)(=O)N2CCC(C(=O)OCC(=O)c3ccccc3)CC2)cc1[N+](=O)[O-]` as the molecule, how does the inhibition read?
Answer: The inhibition was -4.41% (inactive).

Question: With `CCCCOc1ccc(CON(C(C)=O)C(C)=O)cc1Cl` as the molecule, how does the inhibition read?
Answer: Its inhibition is -35.4% (inactive).

Question: With `CCN1CCN(c2ccc(S(=O)(=O)N3CCCCC3)cc2NC(=O)Cc2c(Cl)cccc2Cl)CC1` as the molecule, how does the inhibition read?
Answer: The inhibition was 4.53% (inactive).

Question: For `CSc1ncccc1C(=O)Nc1ccc2c(c1)OCO2`, which inhibition is on record?
Answer: The inhibition was -13.6% (inactive).

Question: Which inhibition does the source give for `Nc1ccc(-n2nncc2-c2ccco2)cc1` here?
Answer: The inhibition was -12.6% (inactive).

Question: With `COCCN(C(=O)CCC(=O)Nc1ccccn1)C(C(=O)NCCC(C)C)c1ccc(OC)cc1` (centres undefined) as the molecule, how does the inhibition read?
Answer: The inhibition was 5.49% (inactive).

Question: With `C=CCC(NCc1ccco1)c1ccc(OC)cc1` (centres undefined) as the molecule, how does the inhibition read?
Answer: The inhibition was 14.2% (inactive).

From PubChem BioAssay AID1347056 (Sanford-Burnham Center for Chemical Genomics, 2019)
